Bioassay records: PubChem, Buhrlage Lab, Dana-Farber Cancer Institute and Novartis Institutes for BioMedical Research (Cambridge, Mass)
In the library only some 7% were active in any assay of this set; here they are far more common.
USP28 block: inhibitors of human USP28 deubiquitinase; Q96RU2; purified USP28, Ub-rhodamine cleavage fluorescence, 30 min; inhibition, % at 25 µM; 3% of 47,000 active; AID 1645857
USP30 block: blocks human USP30 ubiquitin-rhodamine cleavage. 5.3% of 47,000 active. purified USP30, Ub-rhodamine cleavage fluorescence. AID 1645860. inhibition, % at 25 µM
Target sequence (Q70CQ3 whole entry, looked up): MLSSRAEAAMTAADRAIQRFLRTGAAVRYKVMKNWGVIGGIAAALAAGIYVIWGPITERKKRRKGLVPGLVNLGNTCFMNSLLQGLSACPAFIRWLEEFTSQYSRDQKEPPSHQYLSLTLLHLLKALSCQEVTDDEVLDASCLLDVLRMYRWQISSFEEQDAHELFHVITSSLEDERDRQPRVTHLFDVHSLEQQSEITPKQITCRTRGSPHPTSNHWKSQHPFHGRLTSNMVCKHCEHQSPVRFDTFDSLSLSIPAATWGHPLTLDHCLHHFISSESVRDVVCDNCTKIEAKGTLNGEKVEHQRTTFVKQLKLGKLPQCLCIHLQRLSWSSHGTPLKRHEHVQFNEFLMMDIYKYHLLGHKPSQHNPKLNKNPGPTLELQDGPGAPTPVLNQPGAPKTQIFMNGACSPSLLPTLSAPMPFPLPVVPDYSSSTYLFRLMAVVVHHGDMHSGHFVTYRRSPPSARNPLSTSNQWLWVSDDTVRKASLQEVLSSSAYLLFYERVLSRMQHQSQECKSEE
Of the large screens only hits and unclear results are named; the others gave an inactive call. Rule as the data show it: active = inhibition above about 30%; inactive = the rest.

O=C(Nc1ccc2c(c1)CCC2)c1ccc(=O)[nH]c1	none
O=C(COC(=O)C(Cc1c[nH]c2ccccc12)NC(=O)c1ccccc1Cl)c1ccc([N+](=O)[O-])cc1 (stereo not given)	USP30 block 38.5
O=C(Nc1ccccc1)N1CCCC2(CCCN2Cc2ccccc2F)C1 (stereo not given)	USP30 block 32
COc1cc(N)c(Cl)cc1C(=O)OCC(=O)N1CCCC1	none
CCN1CCCC12CCN(CCc1ccccc1)CC2	none
Cc1ccc(NC(=O)CCc2nc(CSc3nc4ccccc4o3)no2)c(C)c1	none
CC(=O)NCc1cnn(-c2ccc(C(=O)Nc3ccc(C)cc3)cc2)c1	none
COc1ccc(C2CC(c3ccc(Cl)cc3)N(C(=O)C(C)(C)C)c3ncnn32)cc1 (stereo not given)	none
Cc1ccc(Cl)c(-n2nnc(C(=O)Nc3ccccc3F)c2C)c1	none
COc1ccc2cc(CCNC(=O)C3(c4ccc(Cl)cc4)CCCC3)c(=O)[nH]c2c1	none
COc1ccc2c(c1)c(N1CCCC1=O)c(C(=O)NCc1ccccc1F)n2C	none
COc1ccc(CNC(=O)c2cccc(N3C(=O)N4CCc5c([nH]c6ccccc56)[C@@]4(C)C3=O)c2)cc1	none
CN(C)C(=O)c1ccc(OC2CCN(C(=O)c3ccc(F)cc3)CC2)nc1	none
O=C(Nc1cccc(-c2ccc(N3CCOCC3)nn2)c1)c1ccc2ccccc2c1	none
COc1ccc(-c2nonc2NC(=O)Cc2ccccc2)cc1	none
Cc1noc(C)c1CN1CCC(NC(=O)c2cc(F)ccc2Cl)C1 (stereo not given)	none
COc1cccc2cc(C(=O)NCc3cnn4ccccc34)oc12	none
COc1ccc(OC)c(CC(=O)NC2CC3(CCOCC3)Oc3ccccc32)c1 (stereo not given)	USP30 block 44
Cc1nc(NC(=O)C2C3C=CC(C3)C2C(=O)O)sc1C (stereo not given)	none
CSc1ccccc1NC(=O)COC(=O)C(Cc1c[nH]c2ccccc12)NC(=O)c1ccccc1Cl (stereo not given)	USP30 block 30.3
CCCN1CCN(C(=O)c2ccc3c(c2)NC(=O)C2CCCCN32)CC1 (stereo not given)	none
CN1C(=O)OC2(CCN(C(=O)c3ccc(F)cc3)CC2)c2ccccc21	none
COc1cc(O)c2c(c1)COC(=O)c1c(O)cc(C)cc1O2	none
CCc1ccc(NC(=O)c2sc3ncnc(N4CCN(C)CC4)c3c2C)cc1	USP28 block 35
COC(=O)C1CCN(C(=O)CC[C@H]2CNC(=O)[C@@H]3[C@@H](CCN3Cc3cccc(Cl)c3)N2C)CC1	none
Cc1ccc(Nc2c(-c3cccnc3)nc3cc(C)ccn23)cc1	USP28 block 33.0, USP30 block 31.9
c1ccc(CSc2ccc3nnc(-c4cccnc4)n3n2)nc1	none
COc1ccc(Cl)cc1NC(=O)COC(=O)C(Cc1c[nH]c2ccccc12)NC(=O)c1ccccc1Cl (stereo not given)	USP30 block 31.1
O=C(COc1ccc2c(-c3ccccc3)cc(=O)oc2c1)Nc1cccnc1	USP30 block 68.1
Cc1nccc([C@@H]2CN(C(=O)c3ccc(=O)n(C)c3)C[C@H]2c2ccccc2)n1	none
O=C(Nc1ccc2c(c1)OCO2)c1cccc(S(=O)(=O)N2CCCCCC2)c1	none
Cc1ccc(C(C)C)cc1OCC(=O)Nc1nc2ccccc2[nH]1	none
Cc1ccc(Cn2c(=O)c(CCC(=O)NCC3CCCO3)nc3ccccc32)cc1 (stereo not given)	none
CCCN(CC(=O)Nc1ccccc1C)CC(=O)Nc1cccc2ccccc12	USP30 block 37
O=C1NC(=N/N=C/c2ccccc2)SC1Cc1cc(C(F)(F)F)ccc1Cl (stereo not given)	USP30 block 35
Fc1cccc(CNc2cc(-n3ccnc3)ncn2)c1	USP28 block 31.9
Cc1cc(C)cc(C(=O)N2CCC(Oc3ccc(C(=O)N(C)C)cn3)CC2)c1	USP28 block 44
NC(=O)c1cc(NC(=O)c2ccc3ccccc3c2)cc(C(N)=O)c1	USP28 block 57.2, USP30 block 66.4
Cc1nc(C)n(CC2CCCCN2Cc2ccc(F)cc2C#N)n1 (stereo not given)	none
Cc1c(OCC(=O)Nc2nc3ccccc3[nH]2)ccc2c3c(c(=O)oc12)CCC3	USP30 block 52
O=C(NCCc1cccc(Cl)c1)c1ccc(-c2ccccc2)cc1	none
O=C(c1cc(-c2ccccc2)n[nH]1)N1CCC(Nc2cccnc2)C1 (stereo not given)	none
COCCNC(=O)C1c2ccccc2C(=O)N(Cc2ccccc2)C12CCCC2 (stereo not given)	USP30 block 32
Cc1ccc(C)c(Nc2nc(NCc3ccccc3)c3ccccc3n2)c1	USP28 block 61.0, USP30 block 82.0
O=C(Nc1ccc(Cl)cc1)N1CCCN(Cc2ccc(F)cc2)CC1	none
CCCCCCCCCCCCCCCc1cc(O)cc(O)c1C(=O)O	USP28 block 52.8, USP30 block 55.5
COc1ccccc1[C@]1(C(=O)N2CCOCC2)C[C@H]1COc1ccc(S(C)(=O)=O)cc1	none
Cc1cc(C)c(NC(=O)CCc2c[nH]c3ccccc23)c(Cl)c1	none
CC1=C(C(=O)N2CCCCC2)C(c2cccc(Cl)c2)n2ncnc2N1 (stereo not given)	none
COc1ccc(CNc2nn3c(-c4ccncc4)cnc3s2)cc1	USP28 block 69.8, USP30 block 85.5
Cc1ccc(C)c(CN2C(=O)c3ccccc3S(=O)c3ccc(C(=O)N4CCN(c5ccccn5)CC4)cc32)c1 (stereo not given)	USP30 block 38.9
Cc1ccccc1C(=O)N1CCN(c2cc(=O)n(C)c(=O)n2C)CC1	none
c1ccc(CSc2ccc3nnc(-c4ccccn4)n3n2)nc1	none
COc1cc(O)c2c(c1)C1=CC(=O)C(O)=C[C@]1(C)OC2=O	USP28 block 36.4, USP30 block 47.9
COc1ccc(S(=O)(=O)N2CCC(c3ncncc3-c3ccnc(N)c3)C2)cc1 (stereo not given)	none
COc1ccc(NC(=O)Cn2c(=O)n(CCC(=O)NC3CCCC3)c(=O)c3ccccc32)cc1Cl	none
O=C1Nc2ccccc2C(=O)N2CCCC12 (stereo not given)	none
CC(C)(C)c1cc(C[C@@H]2C[C@H](NC(=O)c3ccco3)C2(C)C)no1	none
CCOC(=O)COc1nc(-c2cccs2)cc(C(F)(F)F)c1C#N	none
O=C(COC(=O)c1ccccc1O)Nc1ccc2[nH]c(=O)[nH]c2c1	USP30 block 34
O=C(NCCc1ccc(Cl)cc1)c1ccc(CNS(=O)(=O)c2ccccc2)cc1	USP28 block 60, USP30 block 84
O=C(Cn1c(=O)n(Cc2ccc3c(c2)OCO3)c(=O)c2ncccc21)c1ccccc1	USP30 block 53.8
Cc1ccc(-n2cc3c(N4CCCC(C(=O)NCC5CCCCC5)C4)ncnc3n2)cc1 (stereo not given)	USP30 block 38.6
COc1ccc(C)cc1NC(=O)COC(=O)CCCc1c[nH]c2ccccc12	none
O=C(/C=C/c1ccc2c(c1)OCO2)N1CCCc2ccccc21	USP30 block 46
Cc1c(C(=O)NCc2cccc(F)c2)sc2ncnc(N3CCCC3)c12	none
CCN1C(=O)c2ccccc2C(=O)[C@@]2(C)CN(Cc3cccc4cccnc34)C[C@@H]12	none
O=c1cc(-c2ccc(O)c(O)c2)oc2cc(O)cc(O)c12	USP28 block 98.8, USP30 block 100.7
COc1ccc(NC(=O)Cn2c(=O)n(CCCC(=O)NC3CCCC3)c(=O)c3cc(Cl)ccc32)cc1	none
CCc1ccc(NC(=O)c2ccccc2N2C(=O)N3CCc4c([nH]c5ccccc45)[C@@]3(C)C2=O)cc1	none
COc1cccc(-c2cc(C(=O)NC3CCCCCC3)[nH]n2)c1	none
O=C(O)CCCCc1cc(O)cc(O)c1	none
